Screens from PubChem.
D2 PAM-1: D2 dopamine receptor (human) potentiation. P14416. HEK293 T-REx D2, calcium flux, EC20 dopamine potentiation. potentiation, % at 10 µM. 0.34% of 340,000 active;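 active means potentiation over 3 SD above the plate norm, cut at about 30% in these data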; further: 0% is about no effect
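Tetracycline-induced Hek293 Trex D2 cells, force-coupled to calcium, loaded with no-wash calcium dye. Compound added with 180 s kinetic read for agonism, then EC20 dopamine and a further 180 s read for potentiation.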
D2 ag-1: agonists of human D2 dopamine receptor; P14416; HEK293 T-REx D2 cells, calcium flux agonist mode; activation, % at 2 µM; 0.53% of 340,000 active; AID 485358;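 active means activation over 3 SD above normal in the single-dose calcium agonist read, cut at about 30% in these data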; further: 0% is about no effect
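Tetracycline-induced HEK293 T-REx cells with force-coupled D2 receptor, plated overnight at 30 C, loaded with no-wash calcium dye. After a 10 s baseline, compound was pin-added and calcium flux read kinetically for 180 s; calcium rises flagged agonists.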
D2 antagonist: D2 dopamine receptor (human) antagonism | 2% of 340,000 active | HEK293 TREx D2 cells, calcium flux, dopamine EC80 | inhibition, % at 10 µM | P14416; in the data active means inhibition above about 30%; inactive means below that, where a call was filed; further: 0% is about no effect
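In this primary screen, negative modulation is detected by tracking calcium flux after an EC80 dopamine challenge in inducible HEK293 T-REx D2 cells preexposed to test compound for 180 s.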
D2 PAM-2: human D2 receptor positive allosteric modulation | potentiation, % (no concentration beside the values) | DiscoveRx D2 beta-arrestin cells, luminescence, 90 min; 100% = 57 uM dopamine signal | 0.23% of 360,000 active | AID 624464 | P14416; in the data active means potentiation above about 50%; inconclusive means mostly about 30% to 49%
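PathHunter D2 cells, attached overnight at 37 deg C, received compound in DMSO plus dopamine at EC20 (50 nM final) for 90 min at 37 deg C. Beta-arrestin recruitment was read as luminescence after 1 h with detection reagent at ambient temperature.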
D2 ag-2: human D2 receptor agonism in beta-arrestin assay; 0.084% of 360,000 active; activation, % (no concentration beside the values); DiscoveRx PathHunter D2 beta-arrestin, luminescence, 90 min; 100% = 57 uM dopamine signal; P14416; in the data active means activation above about 40%; inconclusive means between about 15% and that limit
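Agonist mode: compounds alone added to overnight-plated D2 PathHunter cells for 90 min at 37 C, with 57 uM final dopamine (EC100) defining full response. Beta-arrestin recruitment detected by chemiluminescent reagent, read after 1 h at ambient temperature.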
D3 ag: D3 receptor agonism confirmed, beta-arrestin readout; DiscoveRx D3 beta-arrestin cells, luminescence, 90 min; 4% of 2,300 active; shares compounds with D2 ag-1; Potency, µM (series often up to 76.9 µM), for inactives: at the highest dose activation, most hits filed as activators; AID 720506;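 further: potency means the concentration at half of the fitted maximal effect; 100% = dopamine control response; nearly all actives have a fitted effect of over 70% in size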
Target sequence (P35462 whole entry, looked up): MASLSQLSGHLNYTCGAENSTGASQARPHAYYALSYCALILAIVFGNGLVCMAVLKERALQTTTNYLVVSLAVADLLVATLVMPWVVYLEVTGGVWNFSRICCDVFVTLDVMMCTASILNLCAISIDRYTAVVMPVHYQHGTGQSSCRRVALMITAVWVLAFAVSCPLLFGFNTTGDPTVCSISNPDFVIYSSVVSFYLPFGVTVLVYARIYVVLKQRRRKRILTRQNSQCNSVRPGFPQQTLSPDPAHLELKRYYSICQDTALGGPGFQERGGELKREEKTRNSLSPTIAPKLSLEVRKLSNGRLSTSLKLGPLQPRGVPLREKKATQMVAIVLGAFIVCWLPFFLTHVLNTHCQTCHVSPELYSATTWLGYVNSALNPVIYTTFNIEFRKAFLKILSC
D2 ag-3: D2 receptor agonism, beta-arrestin counterscreen; shares compounds with D2 ag-1; DiscoveRx PathHunter D2 beta-arrestin, luminescence, 90 min; response scale: percent relative to full dopamine signal; Potency, µM (series often up to 76.9 µM), for the others: at the highest dose activation, most hits filed as activators; 5.9% of 2,300 active; AID 720507; further: potency means the concentration at half of the fitted maximal effect; % of control where 0% means no effect; nearly all actives have a fitted effect of over 70% in size
Active calls of the source: *. Shown are actives, neighbours in structure and some others; about 2.4% of the full set was active somewhere. Unless noted, the call rests on the fitted dose curve; in most records, active means well fitted activation curve with a large enough effect; inconclusive means small, poorly fitted or top-dose-only effect; inactive means flat fitted curve, though single readings scatter.

Results for [O-]/C(=C(\C(=S)Nc1ccccc1F)[n+]1ccccc1)c1ccc(OC(F)F)cc1 ?
D2 PAM-1: 1.2; D2 ag-1: 0.4; D2 antagonist: -7.5; D2 PAM-2: -4.9; D2 ag-2: -2.9

What do the screens show for `COc1ccc(OC)c(-c2cc(C(=O)NCc3cccs3)no2)c1`?
D2 PAM-1: -23.5; D2 ag-1: 0.3; D2 antagonist: 24.3; D2 PAM-2: -15.4; D2 ag-2: -2.2

Results for COc1ccc2oc(=O)c(C(=O)OCC(=O)c3ccc([N+](=O)[O-])cc3)cc2c1 ?
D2 PAM-1: 1.9; D2 ag-1: 5.5; D2 antagonist: 3.3

What do the screens show for `O=C(Nc1nnc(S(=O)(=O)N2CCCCCC2)s1)c1ccccc1Cl`?
D2 PAM-1: 4.2; D2 ag-1: 1.9; D2 PAM-2: -5.7; D2 ag-2: 2.5

What do the screens show for `CCOC(=O)CSc1nc2cc3c(cc2c(=O)n1CCCC(=O)NCCc1ccc(OC)c(OC)c1)OCO3`?
D2 PAM-1: -10.2; D2 ag-1: 0.8

How did C=CC[n+]1c(-c2ccc(C)cc2)csc1Nc1c(C)n(C)n(-c2ccccc2)c1=O do in these assays?
D2 PAM-2: -13.8; D2 ag-2: -0.8; D3 ag: -10.8%; D2 ag-3: 11.3%

How did CCc1nc2nc(C)c(NS(=O)(=O)c3ccc(F)cc3)c(=O)n2[nH]1 do in these assays?
D2 PAM-1: 29.8; D2 ag-1: -2.1; D2 antagonist: 2.3; D2 PAM-2: -1.0; D2 ag-2: 3.5

What do the screens show for `COc1cc(CCC(C)NCc2ccccc2)ccc1O` (configuration not stated)?
D2 PAM-1: -34.7; D2 ag-1: 79.3*; D2 antagonist: 74.9*; D2 PAM-2: -12.4; D2 ag-2: inconclusive; D3 ag: -3.9%; D2 ag-3: inconclusive

Results for COc1cc(OC)cc(-c2c(-c3cccs3)c3cc(-c4ccc(SC)cc4)ccc3n2C)c1 ?
D2 PAM-1: 0.7; D2 ag-1: -0.3; D2 antagonist: 57.7*; D2 PAM-2: -1.9; D2 ag-2: 1.9; D3 ag: 6.8%; D2 ag-3: 0.6%

What do the screens show for `CCCN(CCC)CCCNC(=O)CC1Nc2ccccc2NC1=O` (configuration not stated)?
D2 PAM-1: -6.5; D2 ag-1: 50.8*; D2 antagonist: 23.9; D2 PAM-2: 2.2; D2 ag-2: 1.3; D3 ag: -5.1%; D2 ag-3: -1.5%

What do the screens show for `CCOCCCn1c(=NC(=O)c2ccco2)c(C(=O)OCC)cc2c(=O)n3cccc(C)c3nc21`?
D2 PAM-1: 4.8; D2 ag-1: 0.2; D2 antagonist: -2.8; D2 PAM-2: -6.0; D2 ag-2: -2.5

What do the screens show for `CCCCn1c(=NC(=O)C(C)(C)Oc2ccc(Cl)cc2)c(C(=O)OCC)cc2c(=O)n3ccccc3nc21`?
D2 PAM-1: -5.1; D2 ag-1: 0.9

Results for COC(=O)c1c(NC(=O)CN2CCN(c3ccccc3)CC2)c2c(C)cccc2n1C ?
D2 PAM-1: -0.3; D2 ag-1: 18.3; D2 antagonist: 11.4; D2 PAM-2: 18.2; D2 ag-2: 9.7

Results for O=C(Nc1ccn(CC(=O)N2CCN(c3ccccn3)CC2)c(=O)n1)OCc1ccccc1 ?
D2 PAM-1: 8.0; D2 ag-1: 0.1; D2 antagonist: -2.8; D2 PAM-2: 2.2; D2 ag-2: -2.4; D3 ag: -2.5%; D2 ag-3: 0.4%

What do the screens show for `O=S1(=O)CCOC[C@H](CC2CCCCC2)N1Cc1cccc(Cl)c1`?
D2 PAM-1: 9.3; D2 ag-1: 0.4; D2 antagonist: -15.3; D2 PAM-2: -4.9; D2 ag-2: -0.5
